# According to PubChem BioAssay AID1259318 (Sanford-Burnham Center for Chemical Genomics, 2017):
# About 3,000 (0.81%) of roughly 370,000 compounds were called active.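 The calls were made as follows: active = activity above about 14% (limit read from the data; passing the limit was not always enough); inactive = the rest.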 The entries come from a sample that favours actives as a whole.
# Biological target: Nuclear receptor subfamily 1 group D member 1 (Homo sapiens) (UniProt P20393)
# Test: modulators of Rev-erb alpha DNA binding, primary screen, biochemical, FITC-DNA, fluorescence polarization, uHTS (AID 1259318);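 also: 0% = DMSO wells with 35 nM protein and 100% = DMSO wells with 750 nM protein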
# Settings: Rev-erbα–FITC-DNA binding, 90 min, at 10 µM, active compounds read high
# Nuclear receptor subfamily 1 group D member 1 (Homo sapiens), sequence (P20393 whole entry, looked up): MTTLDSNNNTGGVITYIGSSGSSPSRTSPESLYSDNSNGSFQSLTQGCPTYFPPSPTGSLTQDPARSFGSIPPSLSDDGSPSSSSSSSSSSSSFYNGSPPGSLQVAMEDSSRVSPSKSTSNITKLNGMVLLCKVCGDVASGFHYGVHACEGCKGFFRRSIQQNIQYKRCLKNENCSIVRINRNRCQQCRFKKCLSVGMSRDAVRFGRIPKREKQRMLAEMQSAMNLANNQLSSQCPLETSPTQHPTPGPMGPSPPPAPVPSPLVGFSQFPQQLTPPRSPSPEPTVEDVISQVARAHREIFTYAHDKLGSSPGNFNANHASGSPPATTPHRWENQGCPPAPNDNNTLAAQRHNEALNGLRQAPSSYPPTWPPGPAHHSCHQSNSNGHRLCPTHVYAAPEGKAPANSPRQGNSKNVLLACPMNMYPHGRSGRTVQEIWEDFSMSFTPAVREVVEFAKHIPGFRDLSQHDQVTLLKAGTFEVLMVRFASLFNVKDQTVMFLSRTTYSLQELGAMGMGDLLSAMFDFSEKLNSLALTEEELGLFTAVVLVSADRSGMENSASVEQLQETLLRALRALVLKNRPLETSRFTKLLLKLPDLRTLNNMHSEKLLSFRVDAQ
row,SMILES,activity
1,CCc1ccccc1NC(=O)CSc1nnc(-c2cccs2)o1,-8.53% (inactive)
2,O=[N+]([O-])c1ccc(NCCCO)c(C(F)(F)F)c1,-1.69% (inactive)
3,CC(=O)c1c(N2CCOCC2)nc(=S)n(Cc2ccccc2)c1C,-2.43% (inactive)
4,COC(=O)[C@]12CCCCC=C1N(Cc1ccccc1)C(=O)[C@H](CC(=O)NCc1ccc(C)o1)C2,-2.87% (inactive)
5,COc1ccc(CN2[C@@H](CC(=O)O)c3cc(F)ccc3S2(=O)=O)cc1,1.62% (inactive)
6,Cc1ccc(SCC2=NNC(=O)C2)cc1,-1.27% (inactive)
7,CCOc1ccc(C)cc1S(=O)(=O)NC1CCCCCC1,4.62% (inactive)
8,CCOC(=O)c1sc(=NC(=O)c2ccc(Br)cc2)n(C)c1C,51.4% (active)
9,CC1OC(O[C@H]2/C=C/C=C/C=C/C=C/C=C/C=C/C=C/[C@H](C)[C@@H](O)[C@@H](C)[C@H](C)OC(=O)CC(O)CC(O)CCC(O)C(O)CC(O)CC3(O)C[C@H](O)C(C(=O)O)C(C2)O3)C(O)[C@H](N)C1O (stereo partly specified),1.39% (inactive)
10,Cc1sc2nc(-c3ccccc3F)oc(=O)c2c1C,1.33% (inactive)
11,CCCCCCSc1ccc([C@@H]2[C@H]3C(=O)N(CC)C(=O)[C@H]3[C@]3(C(=O)OC)CCCCN23)cc1,-1.1% (inactive)
12,CCOC(=O)c1c(C)[nH]c(C(=O)NCCN2CCOCC2)c1C,1.96% (inactive)
13,Cc1c[nH]c2cccc(-c3ccc(Cl)cc3)c12,4.69% (inactive)
14,CCOC(=O)CSc1nc2ccc(C)cc2n2cnnc12,1.03% (inactive)
15,CCN(CC)c1ccc(/C=N/NC(=O)CNC(=O)c2cccs2)cc1,0.7% (inactive)
16,COc1ccc(-c2csc3ncnc(N4CCN(S(=O)(=O)c5ccccc5C#N)CC4)c23)cc1,28.3% (active)
17,O=C(CN1C(=O)/C(=C/c2ccccc2F)Sc2ccccc21)NCc1cccnc1,-1.22% (inactive)
18,CC(=O)NCc1ccc(S(=O)(=O)NC2CCN(Cc3ccccc3)CC2)cc1,-1.17% (inactive)
19,CC(=O)c1c(N)n(C)c(=O)n(C)c1=O,5.4% (inactive)
20,COc1ccccc1N1CCN(CC(=O)Nc2ccnn2C2CCCC2)CC1,15.8% (active)
21,O=C(Nc1cccnc1)c1noc2c1CCCCC2,0.99% (inactive)
22,CC(=O)c1cc(C#N)c(SCC(=O)Nc2nccs2)nc1C,30.9% (active)
23,CCOc1cccc(NC(=O)Cn2nc(-c3ccc4c(c3)OCCO4)ccc2=O)c1,52.4% (active)

row,SMILES,activity
1,CCSC1=NCCN1S(=O)(=O)c1ccc(F)cc1,8.78% (inactive)
2,O=C1CC(C(=O)O)NC(=S)N1 (stereo unspecified),-0.01% (inactive)
3,COCCN1CCn2c(nc3cc(NS(C)(=O)=O)ccc32)C1,-3.86% (inactive)
4,COc1ccc(CCNC(=O)CSc2nnc(-c3cccc(F)c3)o2)cc1OC,6.95% (inactive)
5,COc1ccccc1NC(=O)c1c(Br)cnn1C,2.04% (inactive)
6,Cc1cc(NC(=O)CSC2=NS(=O)(=O)c3cc(Cl)ccc3N2)no1,-5.75% (inactive)
7,CCCCCCCCCOC1OC(CO)C(O)C(O)C1NC(C)=O (stereo unspecified),1.37% (inactive)
8,Cc1ccc(NS(=O)(=O)c2cc3c(cc2C)NC(=O)CO3)cc1,10.7% (inactive)
9,CC(C)C(C)(C#N)NC(=O)CSc1nncn1-c1ccccc1 (stereo unspecified),3.69% (inactive)
10,COc1ccc(S(=O)(=O)N2CCN(c3ncnc4c(-c5ccccc5)nsc34)CC2)cc1,27.5% (active)
11,COc1cc(NS(=O)(=O)c2ccc(NC(=O)c3ccc(S(=O)(=O)N4CCCCC4)cc3)cc2)ncn1,-7.53% (inactive)
12,CCNC(=O)C1(C)CCCN(C(=O)c2c(C)noc2C)C1 (stereo unspecified),-9.88% (inactive)
13,C[C@@H](CN1C2=NC[C@@H](Cc3ccccc3)N2C[C@H]1Cc1ccc(O)cc1)NC(=O)CCC1CCCCC1,-3.34% (inactive)
14,Cc1cc(C(F)(F)F)nc(SCC(=O)Nc2nccs2)n1,-6.74% (inactive)
15,N#Cc1c(N)nc2c3c(sc(=N)c2c1N)NC(=O)CC3c1ccccc1Cl (stereo unspecified),31.7% (active)
16,O=C(O)CCC(=O)O,-4.29% (inactive)
17,CCN(CC)C(=O)CSc1nnc(-c2cnccn2)n1-c1ccc(C)cc1,5.46% (inactive)
18,COC(=O)Cn1c(=NC(=O)c2cc(OC)c(OC)c(OC)c2)sc2cc(OC)ccc21,23.3% (active)
19,CN(C(=O)COC(=O)Cn1cnc2c1c(=O)n(C)c(=O)n2C)C1(C#N)CCCCC1,0.32% (inactive)
20,CCC(=O)c1c(CC)c2n3c1=CC[C@H]3CC(Br)C=2 (stereo partly specified),2.99% (inactive)
21,Cc1ccc(C(=O)C2CCN(CC(=O)NCCC(C)C)CC2)cc1,-0.72% (inactive)
22,NC(N)=Nc1nc2ccc(Br)cc2c(=O)[nH]1,20.6% (active)
23,Cc1ccc(-c2ccc(CN3C(C)C(=O)N(Cc4cn(CCC5OCCCO5)nn4)CCS3(=O)=O)cc2)cc1 (stereo unspecified),1.81% (inactive)

row,SMILES,activity
1,COC(=O)C1=C(C)N(Cc2ccccc2C(F)(F)F)C(=NCc2ccc(OC)cc2)NC1c1cccc(C(F)(F)F)c1 (stereo unspecified),3.37% (inactive)
2,Cc1cccc(NC(=O)CCn2c(=O)oc3ccccc32)c1,4.67% (inactive)
3,Cc1cc(N/C=C\C(=O)c2ccc(Cl)c(Cl)c2)no1,24.8% (active)
4,C#CCN(N(C)c1ncc(C(F)(F)F)cc1Cl)S(=O)(=O)c1ccc2ccccc2c1,7.14% (inactive)
5,COc1ccc(-c2csc3ncnc(N4CCN(S(=O)(=O)c5cccc(F)c5)CC4)c23)cc1,3.12% (inactive)
6,O=C(COc1ccc2ccccc2c1)N1CCN(C(=O)c2cccs2)CC1,7.29% (inactive)
7,CC1=C(/C=C/C(C)=C/C=C/C(C)=C/C=C/C=C(C)/C=C/C=C(C)/C=C/C2=C(C)CCCC2(C)C)C(C)(C)CCC1,-1.26% (inactive)
8,CCCNC(=S)NC1CC2CCCC(C1)N2CC(C)C (stereo unspecified),1.93% (inactive)
9,COc1ccc(CNC(=O)c2nnn(CC(=O)Nc3cc(C)cc(C)c3)c2N)cc1,33.3% (active)
10,C/C(Cn1nnc2ccccc21)=N\OC(=O)c1cc(F)c(F)cc1Cl,2.02% (inactive)
11,Cn1c(-c2sccc2OCc2cccc(C(F)(F)F)c2)n[nH]c1=S,-0.5% (inactive)
12,O=C(Nc1nnc(-c2ccccc2F)s1)c1ccccc1F,23.9% (active)
13,O=C(COC(=O)c1cccc(Cl)c1)Nc1ccc2[nH]c(=O)[nH]c2c1,-0.59% (inactive)
14,O=C1NS(=O)(=O)c2ccccc21,4.73% (inactive)
15,Cc1nc(CNc2ncnc3ccc(-c4ccc5c(c4)OCO5)cc23)cs1,-0.38% (inactive)
16,CC(C)N(C(=O)Cn1c(SCC(=O)N2CCN(c3ccccc3)CC2)nc2ccccc21)C(C)C,1.23% (inactive)
17,CSc1ccccc1C(=O)OCC(=O)N1CCN(C(C)=O)CC1,-6.48% (inactive)
18,NC(=O)CCCC1=NS(=O)(=O)c2ccccc2N1,-0.09% (inactive)
19,Cc1ccc(-c2nc3c(Cl)cc(C(F)(F)F)cn3c2Cc2cccc(Cl)c2)cc1,-1.02% (inactive)
20,CCCCCCCCCc1ccc(OCCOCCOCCOCCOCCOCCOCCOCCOCCO)cc1,2.2% (inactive)
21,COc1ccc(CNC(=O)COC(=O)/C=C/c2ccc(S(=O)(=O)N3CCOCC3)cc2)cc1,-0.37% (inactive)
22,CC1(Oc2ccccc2-c2ccno2)CCN(Cc2ccc(-c3ccccc3)o2)C1 (stereo unspecified),-3.17% (inactive)
23,Cc1c(Br)cc(C(=O)N2CCCCCC2)c(C)c1C,-0.12% (inactive)

row,SMILES,activity
1,Cc1cc(C(C)(C)C)n2nc(C)c(-c3ccccc3)c2n1,31.7% (active)
2,CCCC1CCC2(CCCN2CCOC(=O)NCc2ccccc2)CC1 (stereo unspecified),4.94% (inactive)
3,COc1ccc(N2CCN(CCNS(=O)(=O)c3ccc(C(C)(C)C)cc3)CC2)cc1,5.09% (inactive)
4,Cc1cc(/C=C(/C#N)C(=O)Nc2ccc(Cl)cc2)c(C)n1-c1cccnc1,23.3% (active)
5,O=C(CN1CCC(NC(=O)NCc2ccccc2)CC1)Nc1ccc2c(c1)OCCO2,-2.38% (inactive)
6,COCCCNC(=O)Cn1cc(/C=C(\C#N)C(=O)N2CCN(c3ccccc3)CC2)c2ccccc21,1.28% (inactive)
7,COCCn1c(C)cc(C(=O)COC(=O)/C=C/c2cccc(OC)c2)c1C,6.09% (inactive)
8,COc1ccc2[nH]c(C(=O)Nc3ccccc3Cl)cc2c1,49.3% (active)
9,COc1ccc(-c2csc3ncnc(Oc4ccc5c(C)cc(=O)oc5c4)c23)cc1,3.46% (inactive)
10,CCCNC(=O)CCc1c(C)nc2c(c(C)nn2-c2ccccc2)c1C,-3.83% (inactive)
11,CN(C)S(=O)(=O)c1ccc(N2CCCC2)c(C(=O)Nc2ccc(Br)cc2F)c1,23.1% (active)
12,COC(=O)[C@@]12C[C@@H](CC(=O)NCCCCc3ccccc3)C(=O)N(CCc3ccc(OC)c(OC)c3)C1=CCC(C)(C)C2,0.11% (inactive)
13,CCCCN(CCCC)CCNC(=O)CN1C(=O)COc2ccc(S(=O)(=O)N3CCOCC3)cc21,2.87% (inactive)
14,O=C(COC(=O)c1ccccc1SCC(=O)NC1CCCCC1)NC1CCCCC1,70.3% (active)
15,COc1cc2cc(CN(CCN3CCCC3)C(=O)Nc3ccccc3Cl)c(=O)[nH]c2cc1OC,1.22% (inactive)
16,COc1cccc(-c2cc(CNC(=O)[C@@H](Cc3ccccc3)NC(=O)[C@H]3O[C@@H](n4cnc(C(N)=O)n4)[C@H](O)[C@@H]3O)no2)c1,3.31% (inactive)
17,Cn1c(=O)[nH]c(=O)c2c1nc(CN(Cc1ccccc1)Cc1ccccc1)n2CCN1CCOCC1,-1.09% (inactive)
18,CC1CN(C(=O)c2ccc3c(c2)OCO3)OC(c2ccccc2)O1 (stereo unspecified),8.07% (inactive)
19,CO/N=C(/C(=O)N[C@@H]1C(=O)N2C(C(=O)O)=C(CSc3nc(=O)c(O)nn3C)CS[C@H]12)c1csc(N)n1,-8.75% (inactive)
20,CCOC(=O)c1nnn(-c2nonc2OC)c1-c1ccccc1,-1.38% (inactive)
21,Cc1sc2ncn(CC(=O)NCCCC(=O)N3CCN(c4ccccc4F)CC3)c(=O)c2c1C,-0.15% (inactive)
22,COc1ccc(N(CC(=O)NCc2ccc(F)cc2)C(=O)CCC(=O)Nc2nccs2)cc1,-2.56% (inactive)
